In PubChem BioAssay (NCI):
This is part of a sample that, as a whole, favours compounds with a hit. Of some 83,000 tested, about 20% had one in any assay.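 Treatment: one concentration, 48 hours, 96-well format. Scoring: percent growth, with anything below 10 considered active.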 Activity calls are given as the source filed them.

What follows are molecules tested on MDA-MB-468 breast (assay: NCI-60 one-dose screen, 48 h (100 = growth as untreated, 0 = no growth, -100 = all killed)). Settings: 10 µM unless noted.

Row | Structure (SMILES) | growth
1 | COc1ccc(C2[C@@H](c3ccccc3)C(=O)N2c2cc(OC)c(OC)c(OC)c2)cc1F (some centres undefined) | -4.41% (active)
2 | CC(=O)Nc1cc(C)ccc1C | 76% (inactive)
3 | N#CC1c2ccccc2C=CN1C(=O)CCCl (centres undefined) | 24.2% (inactive)
4 | COc1ccc(NC(=O)CCl)cc1 | 73.6% (inactive)
5 | CN1CCN(Cc2ccc(NC(=O)c3cncc(C#Cc4cnc(N)cc4C#N)c3)cc2C(F)(F)F)CC1 | -4.22% (active)
6 | COc1cc(-c2csc(NC(=O)Nc3ccc(Cl)cc3)n2)cc(OC)c1OC | 13.5% (inactive)
7 | COc1ccc(C2c3ccccc3NC(=O)N2C2CCN(C)CC2)c(OC)c1 (centres undefined) | 88.3% (inactive)
8 | CN1CCN(Cc2ccc(NC(=O)c3cncc(C#Cc4cncc5nccnc45)c3)cc2C(F)(F)F)CC1 | 87% (inactive)
9 | Cc1ccc2c(n1)C(=O)C(Cl)=C(Nc1ccccc1C(=O)OC(C)(C)C)C2=O | -76.5% (active)
10 | CCCn1c(=S)sc2c1nc(C)n1c(Nc3ccccc3)nnc21 | 51.5% (inactive)
11 | CC1=C(NCCN2CCCC2)C(=O)c2c(OCc3ccc(C(F)(F)F)cc3)cccc2C1=O | 82.2% (inactive)
12 | O=C1Nc2c(c(=O)n(-c3ccccc3)c3ccccc23)C(c2ccc(Cl)cc2)N1 (centres undefined) | 119% (inactive)
13 | COc1ccc2nc3c(n2c1)C(=O)C(=O)c1ccccc1-3 | -10.8% (active)
14 | C=C(C)[C@@H]1CC[C@]2(COCCCN)CC[C@]3(C)[C@H](CC[C@@H]4[C@@](C)(CCCNCCCN)[C@H](C(=C)C)CC[C@]43C)[C@@H]12 | -53.8% [100 µM] (active)
